Our source for the composite z-score and composite Z-score values is PubChem BioAssay.

For test [1], the target named is Albumin (Bos taurus) (UniProt P02769). Put plainly: compounds binding labelled BSA control protein – biochemical, small-molecule microarray, Alexa647 label, 635/667 nm fluorescence, artefact control for SMM control protein annotation, profiling panel (AID 1118).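 Also: score merges 667 nm emission intensity and signal-to-noise per printed compound spot.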 The conditions noted are these: BSA-A647 binding, fluorescence 635 nm, higher = more signal.
Chain of Albumin (Bos taurus) (P02769 whole entry, looked up): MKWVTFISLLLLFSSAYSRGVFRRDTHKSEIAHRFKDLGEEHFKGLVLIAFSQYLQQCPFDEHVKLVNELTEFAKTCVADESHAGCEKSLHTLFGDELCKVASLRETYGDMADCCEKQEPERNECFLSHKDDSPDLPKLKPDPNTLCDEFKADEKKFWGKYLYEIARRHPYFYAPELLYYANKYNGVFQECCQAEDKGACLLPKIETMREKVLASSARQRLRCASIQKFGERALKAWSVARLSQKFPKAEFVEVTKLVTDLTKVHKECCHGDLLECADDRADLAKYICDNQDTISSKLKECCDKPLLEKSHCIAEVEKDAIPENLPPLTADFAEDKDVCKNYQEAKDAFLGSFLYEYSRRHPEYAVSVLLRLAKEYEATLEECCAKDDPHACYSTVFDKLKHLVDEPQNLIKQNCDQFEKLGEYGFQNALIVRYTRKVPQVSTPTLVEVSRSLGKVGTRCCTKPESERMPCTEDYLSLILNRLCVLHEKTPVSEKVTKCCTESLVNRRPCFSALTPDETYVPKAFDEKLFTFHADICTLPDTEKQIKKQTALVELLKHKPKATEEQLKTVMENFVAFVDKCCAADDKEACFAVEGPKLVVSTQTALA
Test [2] can be described thus: probe aXIP binding to arrayed compounds – biochemical, NeuroSMM set, 635/667 nm fluorescence, primary screen (AID 1119).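 Also: probe is the protein aXip251-270 applied at 1 µg/mL to compound-printed slides; binding of probe to printed compounds measured as 667 nm fluorescence plus signal to noise.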 The settings on record: small-molecule microarray, higher = more signal, called active from +8 up or from −8 down.
A short description of test [3]: probe aNOTCH3 binding on compound microarray – biochemical, small-molecule microarray, 635/667 nm fluorescence, primary screen (AID 1120).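 Also: probe is a biotin-tagged antibody raised against NOTCH3 rather than NOTCH3 protein; score merges spot fluorescence near 667 nm with spot signal to noise.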 The settings on record: higher = more signal.
Test [4] can be described thus: probe aNOTCH2 binding on compound microarray – biochemical, small-molecule microarray, 635/667 nm fluorescence, primary screen (AID 1121).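 Also: score merges feature fluorescence read at 667 nm with its signal to noise.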 The settings on record: higher = more signal.
The target in test [5] is Carbonic anhydrase 2 (Homo sapiens) (UniProt P00918). Put plainly: compounds binding carbonic anhydrase 2 – biochemical, small-molecule microarray, Alexa647-labelled CAII, profiling panel (AID 1122). The settings on record: CAII-A647 binding fluorescence, higher = more signal.
Test [6] in a line: COS7 lysate on small-molecule microarray, probe aHis, 635 nm (AID 1123).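 Also: z-score combines 667nm fluorescence intensity with signal-to-noise per printed compound spot.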 The settings on record: COS7 cell lysate, fluorescence, higher = more signal.
Test [7] can be described thus: probe aLAP1 signal on lysate-treated microarray – cell lysate, small-molecule microarray, COS7 lysate, primary screen (AID 1124).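 Also: lysate comes from COS7 cells expressing LAP1 and is applied at 0.3 µg/mL; score merges spot fluorescence near 667 nm with signal-to-noise over triplicate slides.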 The settings on record: probe aLAP1, fluorescence, higher = more signal.
Test [8] concerns Sam68 (KHDRBS1). In words: compounds binding KHDRBS1 protein – biochemical, small-molecule microarray, 635 nm fluorescence, primary screen (AID 1125).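 Also: score merges 667 nm channel intensity with signal to noise over triplicate slides.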 The settings on record: higher = more signal.
Test [9] deals with Chordin-like protein 2 (CHRDL2). Put plainly: compounds binding chordin-like 2 – biochemical, small-molecule microarray, 635 nm fluorescence, primary screen (AID 1126).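 Also: printed compound slides probed with Chrdl2 protein at 4 µg/mL for 1 h at 4 C; score merges 667 nm emission intensity with signal to noise over three replicate slides.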 The conditions noted are these: fluorescence 635 nm, higher = more signal.
The target of test [10] is Concanavalin-A (Canavalia ensiformis) (UniProt P02866). In words: compounds binding concanavalin A lectin – biochemical, small-molecule microarray, Alexa647 label, 635 nm, artefact control for SMM control protein annotation, primary screen (AID 1127).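 Also: z combines 667 nm emission intensity with signal-to-noise across three replicate slides.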 The conditions noted are these: ConA-A647 binding fluorescence, higher = more signal.
Chain of Concanavalin-A (Canavalia ensiformis) (P02866 whole entry, looked up): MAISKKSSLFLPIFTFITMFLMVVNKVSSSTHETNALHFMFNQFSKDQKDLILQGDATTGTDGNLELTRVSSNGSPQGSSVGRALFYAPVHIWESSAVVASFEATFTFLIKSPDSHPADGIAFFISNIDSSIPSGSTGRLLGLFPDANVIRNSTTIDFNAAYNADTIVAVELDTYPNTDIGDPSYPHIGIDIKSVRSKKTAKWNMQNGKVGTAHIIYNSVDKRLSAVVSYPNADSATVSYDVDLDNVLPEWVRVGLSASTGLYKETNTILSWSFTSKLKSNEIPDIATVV

The source made the active and inactive calls.

Turning to `Cc1ccc(C(C)CC(O)C2C=CC3C(=O)N(c4ccccc4)C(=O)C3N2Nc2ccc([N+](=O)[O-])cc2)o1` (stereo not given), the composite z-score came to 0.861 in test [1]; 0.222 in test [3]; 0.0129 in test [4]; 0.788 in test [5]; 1.96 in [6]; 0.67 in test [7]. Besides, the composite z-score in test [8] turned out to be 1.32; in test [9] it was 0.595; in test [10], 0.977. Moreover, the composite Z-score in [2] was -0.608 (inactive).
For `COc1ccc(CCN2C(=O)[C@@]3(c4ccc([N+](=O)[O-])cc4)CC(=O)N(C4CCCCC4)[C@@H]3c3ccc(CO)cc32)cc1`, the composite z-score in test [1] was -1.26; in test [3], -0.0598; in test [4], -0.101; in test [5], 0.257; in [6] it was 0.622; in [7], 0.347. Also, the composite z-score in test [8] was found to be 0.38; in test [9], 0.693; in [10] it was 0.587. Moreover, in [2], the composite Z-score is 0.469 (inactive).
Regarding `CN(C)CCCNC(=O)[C@@]1(c2ccc([N+](=O)[O-])cc2)CC(=O)N(C2CCCCC2)[C@@H]1c1ccc(CO)cc1I`, the composite z-score in test [1] is -0.13; in [3] it was -0.128; in test [4], -0.124; in test [5], 0.397; in test [6] it was 1.7; in test [7], 0.742. The composite z-score in test [8] turned out to be 1.34; in test [9], 0.096; in test [10], 1.15. In test [2], the composite Z-score was -0.75 (inactive).
With `COCC(=C=CC[C@@H](O)c1ccccc1OCCO)C[C@@H](O)c1cc(Cl)cc(Cl)c1O`, the composite z-score was 0.641 in test [1]; 0.129 in [3]; -0.14 in [4]; 0.38 in test [5]; 1.24 in test [6]; 0.822 in test [7]. Besides, the composite z-score in test [8] was determined as 1.3; in [9], 0.476; in [10], 1.08. Further, in [2], the composite Z-score is 0.103 (inactive).
Take `CCCCCCC#C[Si](O[C@H](c1ccccc1)c1cn([C@H](CO)Cc2ccccc2)nn1)(C(C)C)C(C)C`: the composite z-score in test [1] is -0.188; in [3], -0.158; in test [4] it was -0.14; in test [5] it was 0.855; in test [6], 1; in test [7] it was 0.256. In addition, the results for the composite z-score in test [8], in test [9] and in test [10] were 0.729, -0.346 and -0.0362, respectively. Also, the composite Z-score in test [2] was -0.377 (inactive).
Regarding `[N-]=[N+]=NCc1ccccc1C[C@]1(C(=O)O)N=C(c2ccc(OCCCO)cc2)O[C@H]1c1ccccc1N=[N+]=[N-]`, the composite z-score was 0.82 in [1]; 0.238 in test [3]; 0.0755 in test [4]; 0.55 in test [5]; 2.64 in test [6]; 0.571 in test [7]. Further, the composite z-score in [8] is 1.32; in test [9], -0.958; in test [10] it was 1.05. For the same compound, the composite Z-score in [2] was -0.17 (inactive).
Consider `COCCOC(=O)N1C(=O)[C@@]2(c3cc(C#Cc4ccc(OC)cc4)ccc31)[C@H](C(N)=O)[C@H]1C(=O)O[C@H](c3ccccc3)[C@H](c3ccccc3)N1[C@@H]2c1ccccc1OCCO`, for which the composite z-score in [1] was 0.73; in test [3], 0.293; in test [4] it was 0.151; in test [5] it was 0.653; in test [6] it was 2.54; in [7], 1.11. The composite z-score turned out to be 1.3 in [8], 0.565 in test [9] and 1.17 in test [10]. In addition, the composite Z-score in [2] is 0.611 (inactive).
For the compound `COc1ccc([Si](C)(C)[C@@H]2[C@@H](CCO)O[C@]3(C(=O)N(Cc4ccc(N5C(=O)COc6ccccc65)cc4)c4ccccc43)[C@H]2C)cc1`, the composite z-score was 0.671 in test [1]; 0.305 in test [3]; -0.0924 in [4]; 0.59 in [5]; 1.55 in test [6]; 0.844 in test [7]. For the same compound, the values for the composite z-score in test [8], in test [9] and in test [10] were 1.33, 0.106 and 1.07, respectively. Also, the composite Z-score in test [2] was -0.539 (inactive).
For the compound `N#Cc1ccc(NN2C(C(O)c3c(F)cccc3Cl)C=CC3C(=O)N(c4ccccc4)C(=O)C32)cc1` (stereo not given), the composite z-score in test [1] is 1.09; in test [3], -0.095; in test [4] it was 0.0563; in [5], 0.396; in test [6], 3.25; in test [7] it was 1.55. Also, the composite z-score in test [8] was 1.29; in test [9] it was -0.768; in [10] it was 1.13. For the same compound, the composite Z-score in [2] is 0.238 (inactive).
In the case of `COc1ccc([Si](C)(C)[C@H]2[C@H](CCO)O[C@@]3(C(=O)N(Cc4ccc(N5C(=O)COc6ccccc65)cc4)c4ccccc43)[C@@H]2C)cc1`, the composite z-score in test [1] is 0.373; in [3] it was -0.241; in test [4] it was -0.176; in test [5], -0.05; in test [6], 0.303; in test [7], -0.0122. In addition, the composite z-score in test [8] was 0.504; in [9], -1.13; in test [10] it was -0.116. Also, the composite Z-score in [2] was 0.485 (inactive).
For the compound `COC(=O)C=C(CC(O)c1cccc(Cl)c1)OC` (stereo not given), the composite z-score in test [1] was 1.04; in test [3], 0.936; in test [4] it was 0.436; in test [5] it was 0.811; in test [6] it was 0.461; in [7], 1.02. Further, the composite z-score was 0.0579 in [8], 0.091 in test [9] and -0.115 in test [10]. In addition, in test [2], the composite Z-score was 1.22 (inactive).
`COCCn1c(C(=O)N2CCCC2)cc2c1C[C@H]1CN(C(=O)c3ccccc3)[C@@](Cc3ccc(F)cc3)(C(=O)OC)[C@@H]21`: the composite z-score in test [1] worked out at 1.02; in [3], 0.309; in test [4], 0.11; in [5], 0.827; in test [6], 2.96; in test [7], 0.406. Also, the composite z-score in test [8] was 1.32; in test [9], -0.364; in test [10], 1. For the same compound, the composite Z-score in [2] was 2 (inactive).
For `COCC(=C=CC[C@H](O)c1ccccc1OCCO)C[C@H](O)c1cc(Cl)cc(Cl)c1O`, the composite z-score in test [1] was 0.384; in test [3], -0.0077; in test [4], -0.115; in [5] it was 0.351; in test [6] it was 0.834; in test [7], 0.478. For the same compound, the results for the composite z-score in test [8], in test [9] and in [10] were 1.24, -0.383 and 0.689, respectively. In addition, the composite Z-score in test [2] is 2.26 (inactive).
For `O=C1OCCC/C=C\[C@H]2OC34C=CCN(Cn5nnc6ccccc65)C(=O)[C@H]3N(CCO)C(=O)[C@@H]4C12` (stereo not given in full), the composite z-score is 0.926 in test [1]; 0.0004 in [3]; -0.0073 in test [4]; 0.987 in test [5]; 0.207 in [6]; 0.136 in [7]. Moreover, the composite z-score in test [8] was -0.642; in test [9], -1.89; in test [10], 0.216. The composite Z-score in test [2] was 0.605 (inactive).
With `O=C(NCC(F)(F)F)[C@@H]1c2ccccc2C(=O)N(C2CCCCC2)[C@H]1c1ccc(CO)cc1`, the composite z-score in test [1] was 0.558; in [3], -0.0313; in [4], -0.0942; in [5] it was 0.667; in test [6] it was -0.0286; in [7] it was -0.797. Moreover, the composite z-score in test [8] is 0.314; in [9], -0.615; in test [10], 1.11. Moreover, the composite Z-score in test [2] is 0.35 (inactive).
